Measured values reported in PubChem BioAssay AID2081 (NMMLSC, 2009).
Calls of active or inactive are those of the source. How the calls were made is not given here.

Target: Bcl-2-like protein 2 (Homo sapiens) (UniProt Q92843)
Experiment: inhibitors of Bim binding to Bcl-W, confirmation, biochemical, multiplexed, bead-based flow cytometry, HTS hits (AID 2081)
Conditions: Bim-Bcl-W binding displacement; series mostly up to 100 µM

Chain of Bcl-2-like protein 2 (Homo sapiens) (Q92843 whole entry, looked up): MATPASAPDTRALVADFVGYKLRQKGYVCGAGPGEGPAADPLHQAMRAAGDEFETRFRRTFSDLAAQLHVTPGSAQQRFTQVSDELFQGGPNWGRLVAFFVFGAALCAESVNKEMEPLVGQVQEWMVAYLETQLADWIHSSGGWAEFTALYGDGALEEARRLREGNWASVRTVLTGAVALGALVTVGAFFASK

outcome, inactive:
CCN(CC)c1ccc(NC(=O)c2ccccc2Br)cc1S(=O)(=O)Nc1ccccc1OC, Cc1ccc(-c2cc(-c3ccc(C)o3)nc(N)c2C#N)cc1, COc1ccc(N2C(=O)C(Cl)=C(NC3C(=O)N(c4ccccc4)N(C)C3C)C2=O)cc1 (stereo unspecified), O=c1c2c(n3nnnc3n1Cc1ccccc1)-c1ccccc1CC21CCCC1, CNC(CC(=O)c1ccc([N+](=O)[O-])cc1)C(Cl)(Cl)Cl (stereo unspecified), O=[N+]([O-])c1c(NCCCO)cc(Sc2nc3ccccc3s2)c2nonc12, CC(=O)Nc1ccc(-n2cc(-c3ccccc3)[nH]c2=S)cc1, C=CS(=O)(=O)c1sc(Cl)c(N2CCOCC2)c1[N+](=O)[O-], Cc1ccc(C=NNC(=O)CSc2nnc(-c3ccc(Cl)cc3)n2-c2ccccc2)o1, Cc1ccc(-c2cc(-c3ccc(F)cc3)c(C#N)c(N)n2)o1, CN(CCO)c1cc(Sc2nc3ccccc3s2)c2nonc2c1[N+](=O)[O-], Cc1cc(-c2cc(-c3ccc(Cl)cc3)nc(N)c2C#N)co1, CCN1C(=O)/C(=C\C=C2/C=CC=CN2CC)SC1=S, O=C1C(Cl)=C(N2CCN(c3ccccc3[N+](=O)[O-])CC2)C(=O)c2ccccc21, COc1ccc(N2C(=O)C(Cl)=C(Oc3cccc(OC)c3)C2=O)cc1, S=c1[nH]cc(-c2ccccc2)n1-c1ccccc1, COc1cc(CNc2ccc3[nH]c(=O)[nH]c3c2)cc(Br)c1OCC(=O)NC(C)(C)C, Cc1ccc(-c2nc3c(c(=O)[nH]c(=O)n3Cc3ccccc3)n2C)o1, CCN(CC)C(=O)COC(=O)c1cc(-c2ccco2)nc2ccccc12, CCN(CC)c1ccc(NC(=O)COc2ccccc2C)cc1S(=O)(=O)Nc1ccccc1OC, COc1ccccc1-n1c(-c2ccccc2)c[nH]c1=S, O=C(Nc1nnc(COc2ccc(Cl)cc2)s1)c1ccco1, Cc1ccc(-c2cc(C(=O)Nc3nccs3)c3ccccc3n2)o1, CCN(CC)c1ccc(NC(=O)c2ccccc2F)cc1S(=O)(=O)Nc1ccccc1OC, O=C1c2ccccc2C(=O)N1CN(C(=O)COc1ccc(Cl)cc1Cl)c1cccc(F)c1, O=C1/C(=C\c2ccco2)NC(=S)N1c1ccccc1
